Bioassay records deposited in PubChem by The Scripps Research Institute Molecular Screening Center.
DAX1 inh-1: DAX1 (NR0B1) inhibitors, primary screen, cell-based, HEK293, Gal4-DAX1, luciferase luminescence; Nuclear receptor subfamily 0 group B member 1 (Homo sapiens), P51843; HEK293 Gal4-DAX1 luciferase reporter; inhibition, % at 6.75 µM; hit rate 0.99% among 340,000;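 active means inhibition above the mean over all tested compounds plus 3 SD, cut at about 4.2% in these data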;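 further: 0% = DAX1-transfected cells with DMSO and 100% = empty-vector control cells with DMSO; inhibition shows as a rise in luminescence from relieved DAX1 repression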
AHR activator: AHR activators, primary screen, cell-based, luminescence, luciferase reporter, human | hit rate 2.5% among 320,000 | activation, % at 5 µM | Aryl hydrocarbon receptor (Homo sapiens), P35869 | AID 2796, 2010 | AHR-responsive luciferase reporter cells; in the data active means activation above about 47%;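 further: 0% = vehicle wells and 100% = reference agonist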
DAX1 inh-2: DAX1 (NR0B1) inhibitors on StAR promoter, primary screen, cell-based, luminescence, SF-1 (NR5A1), full-length DAX-1 | HEK293T StAR-luciferase reporter, SF-1/DAX-1 repression relief | inhibition, % at 6.8 µM | hit rate 1.1% among 370,000 | AID 652010, 2013;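 active means inhibition above the mean over all tested compounds plus 3 SD, cut at about 3.6% in these data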;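 further: 0% = DAX-1 cells with DMSO and 100% = cells lacking DAX-1 with DMSO; higher inhibition means more luminescence from relief of DAX-1 repression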
hgDAF-12 ag: H. glycines DAF-12 receptor agonists, primary screen, cell-based, luminescence, HEK293, GAL4 fusion, UAS-luciferase; activation, % at 6.8 µM; AID 687014, 2013; hit rate 1.8% among 370,000; Nuclear hormone receptor DAF-12 (Heterodera glycines), GAL4 fusion; HEK293 GAL4-hgDAF12 UAS-luciferase reporter, agonist luminescence; normalized to butyrate control;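 active means activation above a cutoff set at the mean of all screened compounds plus 3 SD, cut at about 10% in these data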;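 further: 0% = DMSO wells and 100% = sodium butyrate wells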
hcDAF-12 act: H. contortus DAF-12 nuclear receptor activators, primary screen, cell-based, luminescence, HEK293, lit1-tk-luc reporter. activation, % at 6.8 µM. HEK293 hcDAF-12 lit1-tk-luc reporter; 0% DMSO, 100% Δ7-dafachronic acid. hit rate 1.4% among 370,000;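 active means activation above the mean of all tested compounds plus 3 SD, cut at about 5.5% in these data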;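 further: 100% = response to 3 µM Δ7-dafachronic acid high control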
ssDAF-12 act: S. stercoralis DAF-12 nuclear receptor activators, primary screen, cell-based, luminescence, HEK293, GRIP1 co-expression, lit1-tk-luc; AID 652126, 2013; Nuclear hormone receptor DAF-12 (Strongyloides stercoralis); hit rate 1% among 370,000; activation, % at 6.8 µM; HEK293 ssDAF-12/GRIP1 lit1-tk-luc reporter; % of 3 µM dafachronic acid response;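 active means activation above the mean over all tested compounds plus 3 SD, cut at about 0.9% in these data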;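 further: 0% = DMSO-only wells and 100% = 3 µM delta7-dafachronic acid wells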
hgDAF12 conf: H. glycines DAF-12 receptor agonists, confirmation, cell-based, luminescence, HEK293, GAL4-LBD fusion | HEK293 GAL4-hgDAF12 luciferase reporter, agonist mode; percent of butyrate response | activation, % at 6.8 µM | hit rate 80% among 3,300 | shares compounds with hgDAF-12 ag;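 active means mean activation over triplicate wells above the hit cutoff derived from the earlier primary screen, cut at about 11% in these data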;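 further: 0% = DMSO low control and 100% = 2 mM sodium butyrate high control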
LXRb DAF12 ctr: LXR agonists, Gal4 luciferase reporter, confirmation, counter-screen for hgDAF-12 agonist project, cell-based, luminescence, HEK293, H. glycines campaign; shares compounds with hgDAF-12 ag; 24 h; activation, % at 6.8 µM; 3,300 tested, under 10 active; AID 743051, 2013;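 active means mean activation of the triplicate above a set limit carried over from the primary screen, none filed active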
Target sequence (P55055 whole entry, looked up, the tested form may be a part): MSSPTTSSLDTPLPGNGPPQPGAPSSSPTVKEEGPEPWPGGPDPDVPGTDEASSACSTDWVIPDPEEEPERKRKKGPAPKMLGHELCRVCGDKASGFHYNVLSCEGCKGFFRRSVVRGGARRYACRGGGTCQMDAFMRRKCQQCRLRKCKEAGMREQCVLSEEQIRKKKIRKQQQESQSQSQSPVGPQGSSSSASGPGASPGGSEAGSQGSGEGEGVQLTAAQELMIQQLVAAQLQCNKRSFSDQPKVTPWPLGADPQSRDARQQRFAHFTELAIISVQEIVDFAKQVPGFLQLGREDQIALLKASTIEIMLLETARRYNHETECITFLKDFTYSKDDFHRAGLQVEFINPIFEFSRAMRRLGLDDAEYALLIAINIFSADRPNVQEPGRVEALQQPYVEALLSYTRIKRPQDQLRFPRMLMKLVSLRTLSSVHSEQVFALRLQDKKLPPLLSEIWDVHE
* hit, by the source's call; nt = no result given. Most compounds without a hit are left out; they make up all but 5.7% or so of the library.

SMILES	DAX1 inh-1	AHR activator	DAX1 inh-2	hgDAF-12 ag	hcDAF-12 act	ssDAF-12 act	hgDAF12 conf	LXRb DAF12 ctr
Cc1cc(Nc2ccc(Cl)cc2)nc(N)n1	1	7	1	4	0	-1	nt	nt
Cc1ccc(C)c(N2CCN(c3cnn(-c4nc5ccccc5s4)c(=O)c3Cl)CC2)c1	3	5	3.7*	14*	5	0	12*	1
CS(=O)(=O)c1ccccc1C(=O)Nc1ccc(S(=O)(=O)N2CCCC2)cc1	-2	-3	-1	-2	0	-1	nt	nt
C/C(=N\NC(=O)c1ccoc1C)c1ccccc1	nt	-3	3.9*	14*	5.6*	1	11*	1
COCCCNC(=O)Cn1nc(Cc2ccncc2)c2ccccc2c1=O	nt	nt	0	0	2	-1	nt	nt
Cc1ccccc1OCC(=O)Nc1nnc(C2CC2)s1	-1	-2	0	2	0	-1	nt	nt
Oc1ccccc1C=Nc1ccccc1-c1nc2ccccc2[nH]1	3	37	2	18*	2	-1	-2	0
Cc1ccsc1/C=N/NC(=O)c1sccc1C	3	48*	3.7*	13*	7.2*	1.6*	18*	1
COc1cc(N2CCC(O)CC2)ccc1Nc1cc(Nc2ccccc2S(=O)(=O)C(C)C)c2cc[nH]c2n1	nt	nt	-1	-1	-3	-1	nt	nt
Cc1cc(NC(=O)CSc2nc3c(cc2C#N)CCC3)no1	4.7*	-4	3	13*	4	-1	15*	1
CCn1c(=O)cc(OCC(=O)N2CCCCCC2)c2ccccc21	2	24	0	-3	-1	-2	nt	nt
c1ccc(-c2noc(-c3cccnc3)n2)nc1	1	-6	3	14*	1	0	12*	0
Cc1nn(-c2ccccc2)cc1C(=S)Nc1ccccc1	2	-10	1	14*	-1	-1	7	0
CCOc1ccc(N2C(=O)c3ccccc3C2O)cc1 (stereo not drawn)	2	19	3.8*	20*	4	0	9	0
CC(C)(C)OC(=O)N1Cc2cc3ccccc3nc2C1	1	nt	3.6*	16*	3	0	13*	1
O=C(NC1CCCC1)C1c2ccccc2OCC(=O)N1Cc1ccc2c(c1)OCO2 (stereo not drawn)	nt	nt	-1	-2	0	0	nt	nt
CCOC(=O)c1ccc(Nc2ncccc2[N+](=O)[O-])cc1	1	2	1	18*	6.0*	1.7*	19*	1
O=C(Nc1ccccc1O)c1ccc(Cl)cc1	4.4*	66*	2	22*	5.8*	1.3*	29*	0
Nc1nc2ccccc2n1C(=O)c1cccs1	1	52*	3	15*	5	1.0*	13*	1
O=C(Nc1ccccn1)c1ccc(=O)[nH]n1	0	1	0	1	1	-1	nt	nt
Oc1cc(-n2cccn2)c(O)cc1-n1cccn1	1	1	-1	0	-1	-1	nt	nt
[O-][n+]1nc2ccccc2c2ccccc21	1	nt	0	2	-1	0	nt	nt
COc1ccc(C(=O)O/N=C(\N)c2cccc(C)c2)cc1OC	3	-1	0	2	0	0	nt	nt
Nn1c(SCC(=O)Nc2ccc3c(c2)OCO3)nnc1-c1cccc(Cl)c1	1	35	0	0	-1	-2	nt	nt
Cc1noc(N)c1C(=O)Nc1ccc(F)c(Cl)c1	1	41	-1	2	-2	-1	nt	nt
SMILES	DAX1 inh-1	AHR activator	DAX1 inh-2	hgDAF-12 ag	hcDAF-12 act	ssDAF-12 act	hgDAF12 conf	LXRb DAF12 ctr
Cc1cc(C)n2nc(N)c(N=Nc3ccc4c(c3)OCO4)c2n1	-2	6	-1	-1	-4	-1	nt	nt
O=C1c2ccccc2CN1CCSC(=S)N1CCOCC1	3	9	3	16*	4	0	16*	1
COc1cc2c(cc1OC)CN(CC(=O)Nc1ccccc1SC)CC2	-1	-1	-2	-2	-2	-2	nt	nt
O=C(Nc1nc2ccccc2[nH]1)c1cccc([N+](=O)[O-])c1	1	50*	1	16*	2	0	14*	1
Nc1cc(Cl)nc(N/N=C/c2c(O)ccc3ccccc23)n1	3	55*	2	15*	4	0	10	1
COc1cc(C(C)=O)ccc1OCC(=O)Nc1cc(Cl)ccc1-n1cncn1	0	nt	2	-2	0	-1	nt	nt
Cc1ccc(NCCC(=O)c2cccs2)cc1C	1	48*	2	15*	4	1	15*	1
S=c1[nH]nc(-c2n[nH]c3c2CCC3)n1N=Cc1ccc(OCc2ccccc2)cc1	nt	nt	0	9	0	-1	nt	nt
CC(=O)NCCc1c[nH]c2ccc(OCC(O)CNC(C)(C)C)cc12 (stereo not drawn)	1	-2	0	-1	0	-1	nt	nt
CC1CCC/C(=C\Nc2ccc(O)cc2)C1=O (stereo not drawn)	0	7	1	3	1	-1	nt	nt
CC(=O)c1cccc(NC(=S)NC(=O)c2ccc(C)cc2)c1	0	4	4.0*	15*	2	0	15*	1
Cc1nnc(SCC(=O)Nc2ccc(-c3nc4ccccc4s3)cc2)s1	3	11	4	20*	6.0*	1	20*	1
COc1ccc(/C=C/c2nc3ccccc3n2Cc2ccccc2OC)cc1	3	20	4.4*	16*	5	0	12*	1
O=C(CSc1nnc(NC2CCCCC2)s1)Nc1ccc2c(c1)C(=O)c1ccccc1C2=O	12*	11	3	14*	4	0	14*	0
